The record followed here is PubChem BioAssay (Tox21).

Active and inactive are the calls of the source. Calls come from the whole dose curve; as a rule, active = well fitted curve in the direction sought with a large enough effect in the repeat runs; inconclusive = weak or mixed curves; inactive = flat fitted curve, though single readings scatter.
% is set by controls: 0 for no effect and ±100 for the full control effect.

This test is described as follows: qHTS assay to test for compound auto fluorescence at 590 nm (red) in HepG2 cells (AID 720674). The following applies: HepG2 autofluorescence, red 540/590 nm, 1 h; series mostly up to 91.3 µM. An excerpt:
U.S. Tox21 Program National Center for Advancing Translational Sciences [NCATS] NIH Chemical Genomics Center [NCGC] U.S. Environmental Protection Agency [EPA] National Institutes of Environmental Health Sciences [NIEHS] National Toxicology Program [NTP] U.S. Food and Drug Administration [FDA] Tox21 Assay Overview: Compound auto fluorescence often interferes with screening of the compound library against various biological targets and signaling pathways. Some of these compounds may have fluorophoric properties. Such properties may interfere with the assay outputs resulting in false positives and/or negatives. To decrease such complications and ensure the compound activities are relevant in terms of biological response, the Tox21 10K compound library was screened for auto fluorescence. From the fluorophores used as reporter signals in our screening assays, the auto fluorescence equivalencies of compounds against three fluorophores have been evaluated: Triamterene, Fluorescein and Rose Bengal sodium for blue, green and red fluorescence, respectively. The fluorescence intensities were measured using Excitation/Emission wavelengths at 405/460nm, 485/535nm and 540/590nm for blue, green and red labels, respectively. This assay includes the red fluorescence data.
Tox21 Assay Protocol Summary: 2,000 HepG2 cells in 5 uL of culture medium (MEM containing 10% FBS) per well were dispensed into black wall/clear bottom 1536-well plates using a Multidrop Combi Dispenser (ThermoFisher Scientific, Waltham, MA). The assay plates were incubated overnight at 37 C to allow cell attachment to the well bottom, followed by the transfer of 23 nL compound or DMSO vehicle by a pintool work station (Kalypsys , San Diego, CA). After the assay plates were incubated for 1 hr at 37 C and 5% CO2, fluorescence intensities in the assay plates were measured by an Envision (PerkinElmer, Shelton, CT) plate reader using three labels for measuring blue, green and red fluorescence at […] 460, 535 and 590 nm respectively.
Background: In qHTS, concentration-response curves come from the screen itself.
Consider `O=C1C(Cl)=C(Cl)C(=O)C(Cl)=C1Cl`, for which the result was inactive.

For `CNC(=O)CSP(=O)(OC)OC`, the compound was classed as inactive.

As for `CC(Cc1ccc(O)cc1)NCC(O)c1cc(O)cc(O)c1` (stereo not given), the call was inactive.

For `Brc1ccc(Oc2ccc(Br)cc2Br)c(Br)c1`, the compound was classed as inactive.

As for `CSC(=O)c1c(C(F)F)nc(C(F)(F)F)c(C(=O)SC)c1CC(C)C`, the result was inactive.

Take `CNN`: the call was inactive.

On to `COc1ccc2c3c1O[C@H]1[C@H](O)CC[C@H]4[C@@H](C2)N(C)CC[C@@]341`, for which the call was inactive.

For the compound `O=C(O)[C@H](O)[C@@H](O)C(=O)O`, the compound was called inactive.

For `Oc1ccc(Cl)c(Cl)c1`, the outcome was inactive.

Consider `O=Cc1ccccc1`, for which the result was inactive.

Consider `Nc1nc(N)nc(Cl)n1`, for which the call was inactive.

As for `ClC1=C(Cl)[C@]2(Cl)[C@@H]3[C@H]4C[C@H]([C@@H]5O[C@H]45)[C@@H]3[C@@]1(Cl)C2(Cl)Cl`, the compound was called inactive.

For `COc1ccc2[nH]cc(CCN(C(C)C)C(C)C)c2c1`, the compound was called inactive.

In the case of `COc1ccc2c(c1OC)C(=O)O[C@@H]2[C@H]1c2cc3c(cc2CCN1C)OCO3`, the compound was classed as inactive.

As to `Nc1ccc(N=Nc2ccccc2)cc1`, the result was inactive.

Consider `ClC(Cl)C(Cl)(Cl)Cl`, for which the compound was called inactive.

Take `CCCCCCC[CH2][Sn]([Cl])([Cl])[CH2]CCCCCCC`: the compound was classed as inactive.

As for `Oc1ccc2[nH]cc(CCCCN3CC=C(c4ccccc4)CC3)c2c1`, the result was inactive.

Take `CCC1(CC)C(=O)N=C(O)NC1=O`: the compound was classed as inactive.

Take `C=C(C)C(=O)[O][Sn]([CH2]CCC)([CH2]CCC)[CH2]CCC`: the compound was called inactive.

As for `COC(=O)c1ccccc1S(=O)(=O)NC(=O)Nc1nc(C)nc(OC)n1`, the compound was classed as inactive.

Regarding `OCC(Br)CBr` (stereo not given), the call was inactive.

With `Oc1ccc([C@H]2CNCc3c2ccc(O)c3O)cc1O`, the call was inactive.

Regarding `O=C(Nc1ccc(F)cc1F)c1cccnc1Oc1cccc(C(F)(F)F)c1`, the compound was called inactive.

`COc1ccc(Cc2nccc3cc(OC)c(OC)cc23)cc1OC`: the fluorescence, relative to Rose Bengal was 0.593% [at 18.6 µM] (inactive).

Regarding `O=S1(=O)OCC2C(CO1)C1(Cl)C(Cl)=C(Cl)C2(Cl)C1(Cl)Cl` (stereo not given), the compound was called inactive.

Consider `Cc1cnc2c(C(=O)O)c(Cl)ccc2c1`, for which the result was inactive.

With `O=C(O)CCCCCCNC1c2ccccc2CCc2ccccc21`, the call was inactive.

As for `N#Cc1sc2c(=O)c3ccccc3c(=O)c=2sc1C#N`, the result was inactive.

In the case of `CCCN`, the outcome was inactive.

On to `CCC1COC(Cn2cncn2)(c2ccc(Cl)cc2Cl)O1` (stereo not given), for which the compound was called inactive.

Turning to `CC1(C)[C@H](/C=C2\CCSC2=O)[C@@H]1C(=O)OCc1coc(Cc2ccccc2)c1`, the outcome was inactive.

On to `C#CC1(O)CCCCC1`, for which the compound was classed as inactive.

In the case of `CN1CCc2cc3c(cc2C1O)OCO3` (stereo not given), the outcome was inactive.

Consider `CCn1cc[n+](C)c1` (tested in a mixture with another compound), for which the result was inactive.

Take `CC(Cc1ccc(OCC(=O)O)cc1)NCC(O)c1csc(C(F)(F)F)n1` (stereo not given): the compound was classed as inactive.

With `CCCCN(CCCC)C(=S)S`, the result was inactive.

In the case of `O=[N+]([O-])c1cc(C(F)(F)F)c(Cl)c([N+](=O)[O-])c1Nc1ncc(C(F)(F)F)cc1Cl`, the compound was called inactive.

Consider `C=CC(=C)C`, for which the outcome was inactive.

Take `CCN1CCC2(CC1)COc1cc3c(cc12)N(C(=O)c1ccc(-c2ccc(-c4nnc(C)o4)cc2C)cc1)CC3`: the compound was classed as inactive.
